Among all 13,000 compounds or so, about 3,200 (25%) showed an effect of 50% or more. Some of the results follow.
Each molecule was assayed on P. falciparum stage V gametocytes. Conditions: 48 h, 5 µM; inhibitor.
Parameters: BacTiter-Glo ATP luminescence viability of purified stage V gametocytes in 384-well plates, per cent inhibition versus DMSO

Point of comparison: `COc1ccc(NC(=O)/C=C/c2ccccc2Cl)cc1OCCN1CCC(NCc2cccnc2)CC1` [TCMDC-140758], “% Inhibition” value -13.35%. Against it:
- O=C(Nc1cc(Cl)ccc1O)c1ccc(Oc2ccc(C(=O)Nc3cc(Cl)ccc3O)cc2)cc1 [TCMDC-124084] — lower, -31.23%
- Cc1ccc(C)c(NC(=O)NC2CCN(c3ccnc(Nc4ccc(F)cc4)n3)C2)c1 (centres unmarked) [TCMDC-133601] — higher, -9.129%
- Cc1ccc2[nH]ncc2c1N(CC1CCCCC1)c1ccnc(Nc2ccc(OCC(O)CN3CC=CCC3)cc2)n1 (centres unmarked) [TCMDC-138794] — higher, 108.6%
- COc1ccc(Nc2nccc(N3CCC(NC(=O)Nc4cc(C)ccc4C)C3)n2)cc1 (centres unmarked) [TCMDC-133615] — lower, -63.4%
- Cc1noc(-c2ccccc2)c1CN1CCCC2(CC(C(=O)NCc3cccc(F)c3F)=NO2)C1 (centres unmarked) [TCMDC-136606] — lower, -21.45%
- Cc1noc(C)c1-c1cccc(CNCc2cccc(-c3ccc(-c4nc5cccc(C)c5[nH]4)cc3)c2)c1.O=C(O)C(F)(F)F [TCMDC-133056] — higher, -10.48%
- Cc1[nH]c(C)c(-c2ccc(Oc3ccc([S+](C)[O-])cc3)cc2)c(=O)c1Br (centres unmarked) [TCMDC-137400] — higher, 34.54%
- Cc1[nH]c(C)c(-c2ccc(Oc3ccc(F)cc3)cc2)c(=O)c1Br [TCMDC-137402] — higher, 76.64%
- C=CCOc1ccc(-c2c(C)[nH]c(C)c(Br)c2=O)cc1 [TCMDC-135042] — higher, 74.1%
- Cc1[nH]c(C)c(-c2ccc(OCc3ccc(F)cc3)cc2)c(=O)c1Br [TCMDC-138928] — higher, 4.156%
- Cc1[nH]c(C)c(-c2ccc(OCc3ccccc3)cc2)c(=O)c1Br [TCMDC-138901] — higher, 61.61%
- Cc1[nH]c(C)c(-c2ccc(-c3ccc(F)cc3)cc2)c(=O)c1Br [TCMDC-137421] — higher, 28.52%
- Cc1[nH]c(C)c(-c2ccc(Oc3ccccc3)cc2)c(=O)c1Br [TCMDC-137410] — higher, 67.24%
- Cc1[nH]c(C)c(-c2ccc(Oc3ccc(Cl)cc3)cc2)c(=O)c1Br [TCMDC-137420] — higher, 17.1%
- CCN1CCN(c2cc(C)c3cc(NC(=O)c4cccc([N+](=O)[O-])c4)ccc3n2)CC1 [TCMDC-125577] — higher, 8.914%
- CCN(CC)CCn1c2ccccc2c2ccc(C(=O)Nc3ccc4sc(C)nc4c3)cc21 [TCMDC-135280] — higher, -1.763%
- O=C(c1cccc(-c2ccc(-c3nc4cc(F)ccc4[nH]3)s2)c1)N1CCCCC1CN1CCC(O)C1 (centres unmarked) [TCMDC-132343] — lower, -28.04%
- COc1ccc2nc(C)cc(Nc3ccc(Oc4ccc(Cl)cc4)c(Cl)c3)c2c1 [TCMDC-123477] — the same, -13.35%
- Cc1csc(NC(=O)c2cn(-c3ccccc3)nc2-c2cccs2)n1 [TCMDC-124531] — higher, 15.91%
- CC1CCCC(NCc2c(O)ccc3ccccc23)C1 (centres unmarked) [TCMDC-137601] — higher, 28.2%
- O=C(NCc1cccc2ccccc12)[C@@H]1CCCN1C(=O)c1ccc(O)c(-c2ccc(Cl)c(Cl)c2)c1 [TCMDC-140876] — higher, 16.61%
- COc1ccc2ccc(F)c(CC(=O)N3CCOC(CNCc4cccc(-c5ccc(F)cc5)n4)C3)c2n1 (centres unmarked) [TCMDC-135026] — lower, -25.99%
- CCOC(=O)c1c(CSc2ccccc2)oc2cc(CN(C)C)c(O)c(Cl)c12 [TCMDC-124095] — lower, -76.05%
- Cc1cccc2[nH]c(-c3ccc(-c4cccc(NCc5cn6cccnc6n5)c4)cc3)nc12 [TCMDC-136896] — lower, -19.99%
- COc1cccc2cc(C(=O)N[C@@H](CC(C)C)C(=O)Nc3cc(F)ccc3Br)oc12 [TCMDC-135547] — higher, 2.093%
- C=Cc1ccc(-c2c(C)[nH]c(C)c(Br)c2=O)cc1 [TCMDC-135433] — higher, 58.24%
- Cc1[nH]c(C)c(-c2ccc(OCCCc3ccccn3)cc2)c(=O)c1Br [TCMDC-135795] — higher, 65.53%
- C=CCOc1ccccc1CNCC(O)c1cc(Br)cs1 (centres unmarked) [TCMDC-140498] — higher, -6.926%
- CN(C)C(CNC(=O)c1cc(-c2ccncc2)c(-c2ccc(NC(=O)Nc3cccc(Cl)c3)cc2)o1)c1ccccc1 (centres unmarked) [TCMDC-135781] — lower, -15.22%
- COc1cccc(NC(=O)Nc2ccc(Nc3nc(C)cc(N(C)C)n3)cc2)c1 [TCMDC-124959] — higher, 26.66%
- CCC(C)(C)NC(C)C(O)c1ccc(C(F)(F)F)cc1 (centres unmarked) [TCMDC-138152] — higher, -4.943%
- Cc1ccc(NCC(=O)Nc2ccc(F)c(Cl)c2)cc1S(=O)(=O)N1CCOCC1 [TCMDC-123553] — higher, -4.453%
- Cc1[nH]c(C)c(-c2ccc(Oc3cc(Cl)cc(Cl)c3)cc2)c(=O)c1Cl [TCMDC-137391] — higher, 69.19%
- Cc1[nH]c(C)c(-c2ccc(Oc3cccc(Cl)c3)cc2)c(=O)c1Cl [TCMDC-137395] — higher, 75.57%
- Cc1[nH]c(C)c(-c2ccc(Oc3ccc(Cl)cc3)cc2)c(=O)c1C [TCMDC-137378] — higher, 85.12%
- Cc1[nH]c(C)c(-c2ccc(Oc3ccc(Cl)cc3)cc2)c(=O)c1Cl [TCMDC-137418] — higher, 32.25%
- Cc1[nH]c(C)c(-c2ccc(Oc3ccc(Cl)cc3)cc2)c(=O)c1I [TCMDC-137393] — higher, 12.14%
- NC(=O)c1ccsc1NC(=O)CNC(c1ccc(F)cc1)c1cccs1 (centres unmarked) [TCMDC-125036] — higher, 5.053%
- C[C@@H]1CN(C(c2cccc(O)c2)c2cccc(C(=O)N(C)c3cccc(F)c3)c2)[C@@H](C)CN1C(c1cccc(O)c1)c1cccc(C(=O)N(C)c2cccc(F)c2)c1 (some centres unmarked) [TCMDC-137248] — lower, -16.24%
- CCN(CC)CCCN(C(=O)Nc1ccc(C#N)cc1)c1nc(-c2ccc(F)cc2)cs1 [TCMDC-136664] — higher, -0.5138%
- CN1C2CCC1c1cc(NC(=O)c3cc(-c4ccc(Cl)cc4)cs3)ccc12 (centres unmarked) [TCMDC-134192] — lower, -60.68%
- CCOc1cc(C(=O)NC2CCN(Cc3ccccc3)CC2)ccc1-c1nc2cc(Cl)c(F)cc2[nH]1 [TCMDC-140096] — lower, -27.97%
- CC(C)(C)c1cc(C(=O)N2CCN(c3ncnc4ccsc34)CC2)n(Cc2ccccc2)n1 [TCMDC-133771] — lower, -19.67%
- CCCCNCC(O)COc1ccccc1-c1ccc(N/N=C/c2cccc3ccccc23)nn1 (centres unmarked) [TCMDC-139416] — higher, 102.4%
- COc1cc(NC(=O)c2sc(-c3ccc(Cl)cc3)cc2NC(=O)N2CCCC2)ccc1OCCN1CCCC1 [TCMDC-135404] — higher, 71.79%
- COc1ccc(NC(=O)/C=C/c2ccccc2Cl)cc1OCCN1CCN(c2ccncc2)CC1 [TCMDC-140732] — higher, 4.813%
- COc1cc(NC(=O)c2sc(-c3ccc(Cl)cc3)cc2NC(=O)c2cccc(N(C)C)c2)ccc1OCCN1CCCC1 [TCMDC-135403] — higher, 72.06%
- COc1ccc(NC(=O)c2ccc3[nH]c(-c4ccc(Cl)cc4)cc3c2)cc1OCCN(C)C [TCMDC-138706] — lower, -82.62%
- Cc1ccc(NC(=O)c2ccc(-c3cc4cc(Cl)c(Cl)cc4[nH]3)cc2)cc1OCCN1CCCC1 [TCMDC-141289] — higher, 43.64%
- COc1cc(NC(=O)c2sc(-c3ccc(Cl)cc3)cc2NC(=O)c2ccncc2)ccc1OCCN1CCCC1 [TCMDC-135398] — higher, 121.8%
- COc1cc(NC(=O)c2ccc(-c3ccc(C(C)=O)cc3)s2)ccc1OCCN1CCCC1 [TCMDC-138864] — higher, -4.371%
- COc1cc(NC(=O)c2sc(-c3ccc(Cl)cc3)cc2Cl)ccc1OCCN1CCCC1 [TCMDC-135556] — lower, -58.99%
- COc1cc(NC(=O)c2sc(-c3ccc(Cl)cc3)cc2NC(=O)c2cccnc2)ccc1OCCN1CCCC1 [TCMDC-135397] — higher, 125.5%
- COc1cc(NC(=O)c2ccc3oc4ccccc4c3c2)ccc1OCCN1CCCCC1 [TCMDC-140701] — higher, -7.89%
- O=C(NCC1CCC(CNCCc2ccccc2)CC1)Nc1ccc(Cl)c(Cl)c1 (centres unmarked) [TCMDC-140704] — higher, -8.295%
- CCCCCc1cc(O)c2c3c(c(=O)oc2c1)CN(C)CC3 [TCMDC-124170] — higher, 9.829%
- CC(=O)Nc1csc(-c2cnc(/C=C(\C)C[C@@H]3OC[C@H](C[C@@H]4O[C@H]4[C@@H](C)[C@H](C)O)[C@@H](O)[C@H]3O)o2)c1 [TCMDC-131575] — higher, 0.669%
- COc1cccc(NC(=O)NC2CCN(c3ccnc(Nc4cc(OC)c(OC)c(OC)c4)n3)C2)c1 (centres unmarked) [TCMDC-133627] — lower, -76.2%
- CN(C)C(=S)N=Nc1c(O)[nH]c2ccccc12 [TCMDC-124262] — lower, -39.06%
- COc1cc(NC(=O)/C=C/c2ccccc2OC(F)(F)F)cc(OCCN2CCC(O)(c3ccccc3)CC2)c1 [TCMDC-140935] — higher, -5.416%
- COc1ccc(C2CCN(CCN3CCC(NC(=O)c4cccc(-c5ccncc5)c4)CC3)CC2)c(OC)c1 [TCMDC-135431] — higher, -2.358%
- COc1cc(NC(=O)c2sc(-c3ccc(Cl)cc3)cc2NC(=O)CN2CCCC2)ccc1OCCN1CCCC1 [TCMDC-135381] — higher, -9.57%
- COc1cc(NC(=O)c2sc(-c3ccc(Cl)cc3)cc2NC(=O)CN2CC[C@@H](O)C2)ccc1OCCN1CCCC1 [TCMDC-135380] — higher, 114.3%
- COc1ccc(CCCON2C(N)=NC(N)=NC2(C)C)cc1 [TCMDC-131693] — higher, 15.23%
- O=C(NCCCCN1CCC(c2ccc([N+](=O)[O-])cc2)CC1)c1ccc(NC(=O)c2ccc(Cl)cc2)cc1 [TCMDC-138350] — higher, 25.02%
- C=CCc1ccc(C2CCN(CCCCNC(=O)c3ccc(NC(=O)c4ccc(Cl)cc4)cc3)CC2)cc1 [TCMDC-138355] — higher, 87.45%
- CCCc1ccc(C2CCN(CCCCNC(=O)c3ccc(NC(=O)c4ccc(Cl)cc4)cc3)CC2)cc1 [TCMDC-138358] — higher, 87.46%
- O=C(NCCCCN1CCC(c2ccc(Br)cc2)CC1)c1ccc(NC(=O)c2ccc(Cl)cc2)cc1 [TCMDC-138347] — higher, 1.75%
- CCc1ccc(C2CCN(CCCCNC(=O)c3ccc(NC(=O)c4ccc(Cl)cc4)cc3)CC2)cc1 [TCMDC-138351] — higher, 54.3%
- O=C(NCCCCN1CCC(c2ccc(OC(F)(F)F)cc2)CC1)c1ccc(NC(=O)c2ccc(Cl)cc2)cc1 [TCMDC-138327] — higher, 35.48%
- O=C(NCCCCN1CCN(c2cccc3ccccc23)CC1)c1ccc(NC(=O)c2ccc(Cl)cc2)cc1 [TCMDC-138514] — higher, -0.4742%
- CCc1ccccc1N1CCN(CCCC(=O)c2ccc(NC(=O)c3ccc(Cl)cc3)cc2)CC1 [TCMDC-138230] — higher, -10.32%
- CCc1ccccc1N1CCN(CCCCNC(=O)c2ccc(NC(=O)c3ccc(Cl)cc3)cc2)CC1 [TCMDC-138192] — higher, 63.87%
